Assay results taken from a collection of fitness landscapes (doi:10.1016/j.celrep.2020.107928).
Over roughly 81,000 sequences, “one-hybrid fitness for binding NBS DNA” has its median near -0.1; the highest 2% begin near 0.36. Shown is part of a subset that was picked to be rich in the highest values.

B1: Caulobacter ParB omega fusion; a variant is named by its letters at X, in order, B8GW30 (parent)
chain: MESVVVGEPGMSEGRRGLGRGLSALLGEVDAAPAQAPGEQLGGSREAPIEILQRNPDQPRRTFREEDLEDLSNSIREKGVLQPILVRPSPDTAGEYQIVAGERAWRAAQRAGLKTVPIMVRELDDLAVLEIGIIENVQRADLNVLEEALSYKVLMEKFERTQENIAQTIGKSXSHVANXMRLLXLPDEVQSYLVSGELTAXHARAIAAAADPVALAKQIIEGGLSVRETEALARKAPNLSAGKSKGGRPPRVKDTDTQALESDLSSVLGLDVSIDHRGSTGTLTITYATLEQLDDLCNRLTRGI

Variants of: B1
Experiment: one-hybrid fitness for binding NBS DNA (the Noc-binding site; scaled: cognate 1, non-cognate 0); higher = stronger binding
Conditions: with NBS DNA site
Procedure, shortened: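 Caulobacter ParB libraries with four specificity codons randomised were screened by bacterial one-hybrid selection in the E. coli USO strain, using a HIS3 reporter whose site lies 19 bp from the promoter. Selection ran for 48 hours at 37°C on M9 lacking histidine, with 0.1 mM IPTG and 5 mM 3-AT. Plasmids were Illumina-sequenced before and after selection, three replicate libraries were pooled, and variants with under 10 reads were dropped. Fitness is the log change in each variant's read ratio to wild type, rescaled against the cognate and non-cognate sites.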

Row | Variant | one-hybrid fitness for binding NBS DNA
1 | LFGC | ≤ 0.2
2 | DFND | ≤ 0.2
3 | HHDK | ≤ 0.2
4 | NKRM | ≤ 0.2
5 | EPHG | ≤ 0.2
6 | TMRV | ≤ 0.2
7 | KINT | ≤ 0.2
8 | AVTK | ≤ 0.2
9 | QSFM | ≤ 0.2
10 | YMRR | ≤ 0.2
11 | QGHN | ≤ 0.2
12 | AHIF | ≤ 0.2
13 | DQPR | ≤ 0.2
14 | VTFK | ≤ 0.2
15 | PKYY | ≤ 0.2
16 | QSCQ | ≤ 0.2
17 | QRCS | 0.693
18 | QRCD | 0.237
19 | QRCQ | 0.382
20 | QRCP | 0.249
21 | ALAT | ≤ 0.2
22 | THPT | ≤ 0.2
23 | QTFI | ≤ 0.2

Row | Variant | one-hybrid fitness for binding NBS DNA
24 | QPKI | ≤ 0.2
25 | QRVI | ≤ 0.2
26 | QTVI | ≤ 0.2
27 | QRPI | ≤ 0.2
28 | QSKI | 0.314
29 | QRKI | 0.52
30 | QTKI | 0.468
31 | QCKI | 0.405
32 | KYRQ | ≤ 0.2
33 | YRRY | ≤ 0.2
34 | PRVL | ≤ 0.2
35 | QQIK | ≤ 0.2
36 | NLQI | ≤ 0.2
37 | TNPS | ≤ 0.2
38 | EPGN | ≤ 0.2
39 | FANT | ≤ 0.2
40 | SSVH | ≤ 0.2
41 | PPVW | ≤ 0.2
42 | SDIF | ≤ 0.2
43 | IYDC | ≤ 0.2
44 | RRET | 0.698
45 | RRHT | 0.755
46 | RRWT | 0.824

Row | Variant | one-hybrid fitness for binding NBS DNA
47 | RRGT | 0.732
48 | RCET | ≤ 0.2
49 | RRGY | 0.36
50 | RRGK | 0.215
51 | RRHM | 0.294
52 | RPET | ≤ 0.2
53 | RRWM | 0.23
54 | RRHG | 0.362
55 | DEAY | ≤ 0.2
56 | MGSC | ≤ 0.2
57 | KCYS | ≤ 0.2
58 | CWHL | ≤ 0.2
59 | DVFL | ≤ 0.2
60 | TRWG | ≤ 0.2
61 | YWSC | ≤ 0.2
62 | RFLT | ≤ 0.2
63 | RRYT | 0.769
64 | RRQM | 0.273
65 | RRLM | 0.228
66 | DRRT | ≤ 0.2
67 | RRQT | 0.752
68 | RRLT | 0.761
69 | RGRT | ≤ 0.2

Row | Variant | one-hybrid fitness for binding NBS DNA
70 | RRQQ | 0.268
71 | RRRT | 0.786
72 | TAWR | ≤ 0.2
73 | RMPQ | ≤ 0.2
74 | CKWG | ≤ 0.2
75 | MIPG | ≤ 0.2
76 | HFNT | ≤ 0.2
77 | GLSP | ≤ 0.2
78 | RRST | 0.776
79 | RACT | 0.334
80 | RRDT | 0.755
81 | RRSC | 0.291
82 | RPDT | ≤ 0.2
83 | RRSQ | 0.284
84 | RRCT | 0.77
85 | RRNK | 0.274
86 | RFCT | ≤ 0.2
87 | RRNT | 0.785
88 | RRNQ | 0.313
89 | KAAL | ≤ 0.2
90 | VLTL | ≤ 0.2
91 | LFQI | ≤ 0.2
92 | MRVN | ≤ 0.2

Row | Variant | one-hybrid fitness for binding NBS DNA
93 | PPII | ≤ 0.2
94 | YTPG | ≤ 0.2
95 | RTNS | 0.534
96 | RTLS | 0.381
97 | RTLD | ≤ 0.2
98 | RTSS | 0.475
99 | RTHH | 0.262
100 | RTDS | 0.219
101 | RTLN | ≤ 0.2
102 | RTSN | ≤ 0.2
103 | RTSD | ≤ 0.2
104 | RTHD | ≤ 0.2
105 | RTND | ≤ 0.2
106 | RTHS | 0.54
107 | HINT | ≤ 0.2
108 | HQTT | ≤ 0.2
109 | ITQC | ≤ 0.2
110 | IHSS | ≤ 0.2
111 | SNIS | ≤ 0.2
112 | KRCM | ≤ 0.2
113 | FKNS | ≤ 0.2
114 | RTRN | 0.277
115 | RTWS | 0.349

Row | Variant | one-hybrid fitness for binding NBS DNA
116 | RTRS | 0.651
117 | RTRH | 0.536
118 | RTIS | 0.34
119 | RTYH | ≤ 0.2
120 | RTYS | 0.491
121 | RTDH | ≤ 0.2
122 | RTRP | ≤ 0.2
123 | IPNR | ≤ 0.2
124 | PSAG | ≤ 0.2
125 | DNSY | ≤ 0.2
126 | AIGW | ≤ 0.2
127 | RVDR | 0.213
128 | RVDS | ≤ 0.2
129 | RVDT | ≤ 0.2
130 | RVNR | 0.55
131 | RVNS | 0.521
132 | RVNT | 0.576
133 | RVNN | ≤ 0.2
134 | RVNP | ≤ 0.2
135 | RVND | ≤ 0.2
136 | WHSS | ≤ 0.2
137 | TLQF | ≤ 0.2
138 | SSCT | ≤ 0.2

Row | Variant | one-hybrid fitness for binding NBS DNA
139 | WSSA | ≤ 0.2
140 | LTMS | ≤ 0.2
141 | PEYD | ≤ 0.2
142 | YDIF | ≤ 0.2
143 | YRPY | ≤ 0.2
144 | RKVC | ≤ 0.2
145 | RMKC | 0.4
146 | RSVC | ≤ 0.2
147 | RKPC | ≤ 0.2
148 | RMYC | ≤ 0.2
149 | RSKC | 0.382
150 | RSYC | ≤ 0.2
151 | RMVC | ≤ 0.2
152 | RCKC | 0.37
153 | RPKC | ≤ 0.2
154 | RLKC | 0.335
155 | RKKC | 0.391
156 | CIWR | ≤ 0.2
157 | TVCY | ≤ 0.2
158 | CPRV | ≤ 0.2
